In PubChem BioAssay:
Activity calls are given as the source filed them. Unless noted, no rule for the calls is given here.

What was measured:
[1] = anti-His antibody binders, primary screen, artefact control for SMM control protein annotation, biochemical, small-molecule microarray, 635 nm fluorescence (AID 1128); conditions: anti-His Alexa647 antibody binding, higher = more signal;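 also: score merges feature fluorescence with signal-to-noise for each printed compound spot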
[2] = system: Human papillomavirus type 1a E7 protein (residues 1-88); test: HPV1a E7 small-molecule binders, primary screen, biochemical, small-molecule microarray, residues 1-88, 635 nm (AID 1129); conditions: small-molecule microarray binding, fluorescence 635 nm; higher = more signal
[3] = target: Focal adhesion kinase 1 (Homo sapiens) (UniProt Q05397); test: small-molecule microarray binders of FAK, primary screen, biochemical, 635/667 nm fluorescence, BSA, DTT (AID 1130); conditions: PTK2 binding, 635 nm fluorescence, higher = more signal;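 also: composite of spot emission at 667 nm and signal to noise over triplicate slides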
Sequence of Focal adhesion kinase 1 (Homo sapiens) (Q05397 whole entry, looked up): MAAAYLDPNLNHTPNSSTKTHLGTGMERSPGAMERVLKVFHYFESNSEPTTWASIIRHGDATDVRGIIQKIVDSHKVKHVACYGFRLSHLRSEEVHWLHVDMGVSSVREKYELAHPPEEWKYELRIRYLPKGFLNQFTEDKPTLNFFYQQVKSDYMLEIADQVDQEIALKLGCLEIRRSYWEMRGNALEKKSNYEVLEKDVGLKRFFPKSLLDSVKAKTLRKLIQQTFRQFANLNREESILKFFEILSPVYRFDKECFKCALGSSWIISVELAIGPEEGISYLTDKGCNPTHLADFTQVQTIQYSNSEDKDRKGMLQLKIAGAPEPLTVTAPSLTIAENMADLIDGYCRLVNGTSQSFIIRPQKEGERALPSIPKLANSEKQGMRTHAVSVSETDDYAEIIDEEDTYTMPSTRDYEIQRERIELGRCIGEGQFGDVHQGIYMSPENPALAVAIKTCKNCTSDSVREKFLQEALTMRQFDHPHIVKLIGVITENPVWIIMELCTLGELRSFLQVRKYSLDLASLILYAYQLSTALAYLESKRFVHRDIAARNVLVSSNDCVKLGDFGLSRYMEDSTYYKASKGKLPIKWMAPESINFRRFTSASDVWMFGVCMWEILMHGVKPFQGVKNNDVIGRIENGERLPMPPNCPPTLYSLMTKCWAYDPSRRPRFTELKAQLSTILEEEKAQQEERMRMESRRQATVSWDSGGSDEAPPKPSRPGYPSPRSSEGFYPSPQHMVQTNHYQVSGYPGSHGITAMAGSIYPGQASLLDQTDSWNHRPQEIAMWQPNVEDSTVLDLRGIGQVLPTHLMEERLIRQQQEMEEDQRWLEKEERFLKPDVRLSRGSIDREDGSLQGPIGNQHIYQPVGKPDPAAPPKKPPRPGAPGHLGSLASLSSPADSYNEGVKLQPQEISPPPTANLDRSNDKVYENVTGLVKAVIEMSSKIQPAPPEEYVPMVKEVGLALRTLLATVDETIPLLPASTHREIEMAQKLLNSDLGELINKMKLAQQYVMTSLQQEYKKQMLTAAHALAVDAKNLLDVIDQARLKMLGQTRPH

[4] = system: Fibrinogen (Alexa647-labelled); test: fibrinogen binders on compound microarrays, profiling panel, artefact control for SMM control-protein annotation, biochemical, small-molecule microarray, 635/667 nm fluorescence (AID 1131); conditions: fibrinogen-A647 binding fluorescence, higher = more signal;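 also: z-score merges 667 nm fluorescence with per-spot signal-to-noise over triplicate slides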
[5] = target: Follistatin (Homo sapiens) (UniProt P19883); test: follistatin binders on small-molecule microarrays, primary screen, biochemical, small-molecule microarray, 635/667 nm fluorescence (AID 1132); conditions: FST binding, 635 nm fluorescence, higher = more signal
Sequence of Follistatin (Homo sapiens) (P19883 whole entry, looked up): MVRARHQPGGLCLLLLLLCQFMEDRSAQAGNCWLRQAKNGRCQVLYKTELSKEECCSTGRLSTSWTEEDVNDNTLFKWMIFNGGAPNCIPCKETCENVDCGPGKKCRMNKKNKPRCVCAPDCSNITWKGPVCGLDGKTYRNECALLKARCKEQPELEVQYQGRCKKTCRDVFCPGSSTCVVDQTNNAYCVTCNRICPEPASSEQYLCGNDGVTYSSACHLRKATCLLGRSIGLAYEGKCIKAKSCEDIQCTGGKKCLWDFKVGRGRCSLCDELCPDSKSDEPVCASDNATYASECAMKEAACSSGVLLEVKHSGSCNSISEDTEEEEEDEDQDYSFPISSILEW

[6] = target: Fibroblast growth factor 2 (Homo sapiens) (UniProt P09038); test: FGF2 binders on small-molecule microarrays, primary screen, biochemical, small-molecule microarray, 635/667 nm fluorescence (AID 1133); conditions: small-molecule microarray binding, FGF2, fluorescence 635/667; higher = more signal
Sequence of Fibroblast growth factor 2 (Homo sapiens) (P09038 whole entry, looked up): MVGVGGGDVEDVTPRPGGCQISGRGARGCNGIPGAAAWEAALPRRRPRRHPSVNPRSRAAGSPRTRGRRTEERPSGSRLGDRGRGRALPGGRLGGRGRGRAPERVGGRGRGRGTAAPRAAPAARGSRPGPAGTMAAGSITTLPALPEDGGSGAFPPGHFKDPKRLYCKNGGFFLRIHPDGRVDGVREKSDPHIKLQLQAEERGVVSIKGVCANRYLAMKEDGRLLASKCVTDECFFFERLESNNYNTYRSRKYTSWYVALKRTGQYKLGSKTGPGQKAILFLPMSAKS

[7] = mitochondrial membrane potential change in A549 cells, profiling panel, cell-based, JC-1 fluorescence, basal, 24 h, 100 nL (AID 1138); conditions: higher = more signal;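 also: A549 lung adenocarcinoma cells under basal conditions with no added stimulus; test concentration not given here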
[8] = system: Lefty1; test: Lefty1 binders on small-molecule microarrays, primary screen, biochemical, small-molecule microarray, 635/667 nm fluorescence (AID 1139); conditions: small-molecule microarray binding, fluorescence 635/667; higher = more signal
[9] = system: wheat germ agglutinin (Triticum aestivum), Alexa647-labelled; test: wheat germ agglutinin binders on compound microarrays, profiling panel, artefact control for SMM control-protein annotation, biochemical, small-molecule microarray, 635/667 nm fluorescence (AID 1140); conditions: WGA-A647 binding, 635 nm fluorescence, higher = more signal;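 also: score merges 667 nm feature emission with signal to noise over triplicate slides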
[10] = target: Luciferin 4-monooxygenase (Photinus pyralis) (UniProt P08659); test: firefly luciferase enzyme inhibitors, primary screen, biochemical, luminescence, purified enzyme, 2006 set (AID 1141); conditions: SteadyGlo luminescence, 30 min, higher = more signal, called active from +8 up or from −8 down;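 also: cell-free assay with purified firefly luciferase at 100 ng per well in PBS; test concentration not given here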
Sequence of Luciferin 4-monooxygenase (Photinus pyralis) (P08659 whole entry, looked up): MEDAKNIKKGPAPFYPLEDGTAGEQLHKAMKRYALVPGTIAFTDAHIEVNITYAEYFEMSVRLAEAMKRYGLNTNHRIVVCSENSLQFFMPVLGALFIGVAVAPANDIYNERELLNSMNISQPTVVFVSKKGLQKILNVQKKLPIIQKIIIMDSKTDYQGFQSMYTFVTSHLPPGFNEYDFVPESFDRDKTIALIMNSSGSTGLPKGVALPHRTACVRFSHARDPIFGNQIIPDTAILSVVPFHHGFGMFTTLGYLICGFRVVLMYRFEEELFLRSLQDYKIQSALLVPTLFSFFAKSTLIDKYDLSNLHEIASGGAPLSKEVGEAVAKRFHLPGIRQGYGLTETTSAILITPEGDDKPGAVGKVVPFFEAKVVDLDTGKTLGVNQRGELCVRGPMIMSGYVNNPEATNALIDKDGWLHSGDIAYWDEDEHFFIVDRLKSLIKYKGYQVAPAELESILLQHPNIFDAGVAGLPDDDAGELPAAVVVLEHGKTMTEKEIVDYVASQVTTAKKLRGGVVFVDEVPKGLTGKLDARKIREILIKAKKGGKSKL

[11] = system: Wnt5a (protein binding on small-molecule microarray); test: Wnt5a binders on small-molecule microarray, primary screen, biophysical, 635/667 nm fluorescence (AID 1142); conditions: 635 nm fluorescence, higher = more signal;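 also: fluorescence read at 667 nm with signal to noise per printed feature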
[12] = cell viability in Huh7 cells, primary screen, cytotoxicity control for HCV replication inhibitor project, CellTiter-Glo luminescence, basal, 48 h (AID 1143); conditions: Huh7 HCV replicon, higher = more signal, called active from +8 up or from −8 down;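 also: Huh7 hepatoma cells carrying a hepatitis C replication reporter with no stimulus; test concentration not given here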
[13] = P. aeruginosa biofilm formation inhibitors, primary screen, PAO1 strain, BacTiter-Glo luminescence, LB-PBS (AID 1144); conditions: 12 h, higher = more signal
[14] = CREB reporter modulators without forskolin, primary screen, cell-based, PC12, CRE-LacZ reporter, unstimulated (AID 1145); conditions: no forskolin, luminescence, 4.5 h, higher = more signal, called active from +8 up or from −8 down
[15] = CREB reporter modulators under forskolin, primary screen, cell-based, PC12, CRE-LacZ reporter, forskolin-stimulated (AID 1146); conditions: luminescence, 4.5 h, higher = more signal, called active from +8 up or from −8 down;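 also: PC12 cells with 6xCRE LacZ reporter stimulated by forskolin 10 µM; beta-galactosidase reporter signal reflecting CREB driven transcription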
[16] = target: Streptavidin (Streptomyces avidinii) (UniProt P22629); test: streptavidin binders on small-molecule microarray, primary screen, artefact control for SMM compound annotation, biophysical, 635/667 nm fluorescence (AID 1147); conditions: streptavidin binding, higher = more signal;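 also: signal reflects streptavidin binding to arrayed compounds as a control protein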
Sequence of Streptavidin (Streptomyces avidinii) (P22629 whole entry, looked up): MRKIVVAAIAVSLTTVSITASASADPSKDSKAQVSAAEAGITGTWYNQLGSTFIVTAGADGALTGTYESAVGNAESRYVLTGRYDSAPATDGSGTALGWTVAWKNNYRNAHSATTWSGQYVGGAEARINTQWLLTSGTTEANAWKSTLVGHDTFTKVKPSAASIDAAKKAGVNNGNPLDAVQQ

[17] = small-molecule binders of probe aInhba, primary screen, biochemical, small-molecule microarray, 635/667 nm fluorescence (AID 1148); conditions: higher = more signal;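 also: score merges 667nm spot fluorescence with signal-to-noise for antibody binding to printed compounds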
[18] = target: Torsin-1A (Homo sapiens) (UniProt O14656); test: torsin A binders from cell lysate, primary screen, small-molecule microarray, wild-type, 635/667 nm (AID 1149); conditions: COS7 hTOR1A-WT lysate, 635 nm fluorescence, higher = more signal
Sequence of Torsin-1A (Homo sapiens) (O14656 whole entry, looked up): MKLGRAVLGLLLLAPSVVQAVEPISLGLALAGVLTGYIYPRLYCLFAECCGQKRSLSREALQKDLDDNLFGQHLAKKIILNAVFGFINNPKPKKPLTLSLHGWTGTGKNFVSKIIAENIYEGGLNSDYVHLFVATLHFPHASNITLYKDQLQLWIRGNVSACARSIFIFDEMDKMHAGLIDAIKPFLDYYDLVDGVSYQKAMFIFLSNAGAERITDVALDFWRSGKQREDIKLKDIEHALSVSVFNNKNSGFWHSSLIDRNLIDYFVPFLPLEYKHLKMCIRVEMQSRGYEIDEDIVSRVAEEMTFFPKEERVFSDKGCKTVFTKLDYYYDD

[19] = target: Torsin-1A (Homo sapiens) (UniProt O14656); test: small-molecule binders of mutant TOR1A in lysate, primary screen, cell lysate, small-molecule microarray, COS7 lysate, 635/667 nm fluorescence (AID 1150); conditions: COS7 hTOR1A mutant lysate, 635 nm fluorescence, higher = more signal;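 also: score pools 667 nm emission and signal to noise measuring lysate protein binding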
[20] = system: Sonic hedgehog protein (Shh); test: small-molecule binders of Shh protein, primary screen, biochemical, small-molecule microarray, 635/667 nm fluorescence (AID 1151); conditions: small-molecule microarray binding, 635 nm fluorescence; higher = more signal;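 also: Shh protein binding to compounds spotted on small-molecule microarray slides; score combines spot fluorescence intensity with signal-to-noise across triplicate slides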

Structure (SMILES)	composite z-score [1]	composite z-score [2]	composite z-score [3]	composite z-score [4]	composite z-score [5]	composite z-score [6]	z-score [7]	composite z-score [8]	composite z-score [9]	z-score [10]	composite z-score [11]	z-score [12]	z-score [13]	z-score [14]	z-score [15]	composite z-score [16]	composite z-score [17]	composite z-score [18]	composite z-score [19]	composite z-score [20]
C=CCOC(=O)[C@H]1[C@@H]2C(=O)O[C@@H](c3ccccc3)[C@@H](c3ccccc3)N2[C@@H](c2ccc(OCCOC(=O)[C@H]3C[C@H]4C(=O)N[C@@H](Cc5ccccc5)C(=O)N4[C@H]3c3cccc(OCCO)c3)cc2)[C@]12C(=O)Nc1ccc(I)cc12	2.34	1.16	0.41	0.948	1.2	1.71	-1.41	1.35	0.324	-0.65 (inactive)	0.971	-0.441 (inactive)	-0.283 (inactive)	0.688 (inactive)	0.144 (inactive)	0.309	-0.0112	0.703	0.815	2.16
COc1ccc(C(O)C2C=CC3C(=O)N(Cc4ccccc4)C(=O)C3N2n2cnnc2)c2ccccc12 (stereo not given)	0.727	0.782	1.77	1.01	0.421	-1.54	-1.08	0.635	0.0261	1.01 (inactive)	-0.795	-3.64 (inactive)	0.038 (inactive)	-0.126 (inactive)	-0.138 (inactive)	-0.677	-0.0136	1.95	0.432	-0.237
CC(C)OC(=O)CC(=O)CC(O)c1cccc(C#N)c1 (stereo not given)	0.797	0.828	0.763	0.974	0.102	-0.51	0.67	-0.0714	0.841	1.2 (inactive)	0.167	-2.13 (inactive)	-0.461 (inactive)	-0.63 (inactive)	-0.291 (inactive)	1.35	0.0841	0.863	1.97	-0.206
C=C(CCCC)/C(=C/C[C@@H](OC(=O)c1ccncc1)c1cccc(OCCO)c1)c1cnc2ccccc2c1	0.65	0.539	0.0663	0.832	1.5	1.74	1.14	1.6	0.871	-1.63 (inactive)	1.25	-3.08 (inactive)	-0.772 (inactive)	3.22 (inactive)	0.644 (inactive)	1.49	0.194	1.22	0.0816	2.09
C=CCC(OC(C)=O)[C@@H]1[C@@H](N(Cc2cc3ccccc3o2)C(=O)Cc2ccc(F)cc2)c2cc(OCCCO)ccc2N1C(=O)c1ccc2ccccc2n1 (stereo not given in full)	0.055	-0.694	0.0919	0.271	0.147	-0.0144	0.728	-0.189	0.0937	-0.997 (inactive)	0.705	0.252 (inactive)	-0.398 (inactive)	3.16 (inactive)	0.0063 (inactive)	0.0443	-0.142	-0.398	-0.226	0.0974
